In all, about 2,000 compounds went through this assay and fewer than 10 were called active. These entries were drawn from the full list. A number with no mark means an inactive call.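 How the source made its calls: active means growth inhibition of at least 75% in every replicate, which also brings the mean inhibition to 75% or more; inconclusive means mean inhibition 75% or more but some replicate under 75%; inactive means the rest.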
experiment: reduced viability of yeast carrying PfHsp90 – S. cerevisiae, BacTiter-Glo luminescence, antimalarial PfHsp90 inhibitor project, primary screen (AID 504594);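 further: 0% = DMSO neutral control wells and 100% = 20 µM radicicol control wells; higher value means stronger growth inhibition because the sign is flipped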; conditions: S. cerevisiae expressing PfHsp90, BacTiter-Glo growth, 48 h; at 9.4 µM; active compounds read high

SMILES	growth inhibition
CN(C)CCOc1ccc(Cl)cc1C(C)(C)C	-0.977%
CC1(C)CC(=O)c2cnc(NC(=O)C3CCCC3)nc2C1	0.802%
CC(C)N(C(=O)Cc1ccccc1[N+](=O)[O-])C(C)C	4.35%
CC(=O)NC(NC(=S)N1CCCCCC1)C(Cl)(Cl)Cl (stereo not given)	-2.52%
COc1ccc2c(c1OC)C(=O)N1C2SC[C@H]1C(=O)NC1CC(C)(C)NC(C)(C)C1 (stereo not given in full)	2.59%
CCNC(=S)N1CCN(CCN2C(=O)c3cccc4cccc(c34)C2=O)CC1	2.01%
CCc1cc2c(=O)c(-c3nc(C)cs3)c(CCCC(=O)O)oc2cc1O	-4.53%
Cc1ccc2c(CN3CCN(Cc4ccc5c(c4)OCO5)CC3)cc(=O)oc2c1C	0.516%
Cc1ccccc1-c1nn(-c2ccc(F)cc2F)cc1CNCCN(C)C	-12.6%
Cn1c(SCC(=O)c2ccccc2)nnc1-c1ccncc1	0.861%
O=c1c2ccccc2nc2n1CCCN2	6.84%
CCOc1ccc(C(=O)C(C)=O)c(OCC)c1	10.5%
N/C(Cc1ccc(Cl)cc1Cl)=N\OC(=O)c1ccc(Br)o1	30.5%
CC(=O)N1CCN(c2ccc(NC(=O)/C=C/c3ccccc3)cc2)CC1	10.6%
O=C1CC(c2ccc(F)cc2)Cc2nc(NCC3CCCO3)ncc21 (stereo not given)	6.43%
N/C(=N\OC(=O)CCCOc1ccc(Cl)cc1Cl)c1ccncc1	-2.92%
O=C(O)c1ccccc1OCCOc1ccccc1	3.6%
COCc1cc(=O)[nH]c(/N=C(\N)Nc2ccc(Oc3ccccc3)cc2)n1	-12.9%
Cc1ccccc1NC(=O)NCCc1c[nH]c2ccccc12	17.7%
CCOC(=O)c1ccc(N2C(=O)C(CC(=O)NC)N(CCc3ccc(OC)c(OC)c3)C2=S)cc1 (stereo not given)	8.13%
Cc1nc2ccccc2n1CC(=O)NC1CCCC1	-8.15%
COc1ccc(C(=O)[C@H]2[C@H]3C(=O)N(c4ccccc4)C(=O)[C@H]3C3C=CC=NN32)cc1 (stereo not given in full)	15.9%

SMILES	growth inhibition
O=C(O)C[C@@H](O)C(=O)O	-8.31%
Cc1ccc2nc(N=C(N)N)nc(C)c2c1	-4.91%
COc1ccc(CC(=O)N2CC3(C)CC2CC(C)(C)C3)cc1OC (stereo not given)	12.2%
CC(C)CN1CC(C(=O)O)CC1=O (stereo not given)	-3.33%
CCOC(=O)C1(Cc2cccc(Cl)c2)CCCN(C2CCN(C(C)=O)CC2)C1 (stereo not given)	-10.8%
C=CCc1cccc2cc(C(=O)Nc3ccc(CC(=O)O)cc3)c(=O)oc12	-7.68%
Cc1nc(N)sc1C(=O)N/N=C/c1ccco1	-1.68%
O=C(Oc1cccccc1=O)c1ccccc1	11%
C=C(C)c1nc2cc(OC)c(OC)cc2c(=O)o1	12.6%
COc1ccc(-n2cc(CNCc3cccnc3)c(-c3cccc(F)c3)n2)cc1	-18.3%
Cc1ccc(P(=O)(CSC(=N)N)c2ccc(C)cc2)cc1	-1.66%
O=C(Cc1cccc2ccccc12)N1CC[C@@]2(O)CCCC[C@H]2C1	-9.85%
Nc1nc2c(nc(SCc3ccccc3Br)n2C2OC(CO)C(O)C2O)c(=O)[nH]1 (stereo not given)	-22.3%
CC(=O)N1CCN(c2ccc(OC[C@H]3CO[C@](Cn4ccnc4)(c4ccc(Cl)cc4Cl)O3)cc2)CC1	94.4% (active)
Cc1ccc2[nH]c3c(c2c1)CN(C(=O)CN1CCSCC1)CC3	-8.61%
O=C(NCCc1cccc(F)c1)[C@@H]1CSC2c3ccccc3C(=O)N21 (stereo not given in full)	3.04%
COc1ccccc1C(=O)N=C1NC(=O)CC2C(=O)NCCN12 (stereo not given)	2.95%
COc1ccc(CCN2C(=O)CSC2c2ccc(OC)c(OC)c2)cc1OC (stereo not given)	2.57%
O=C1OC(=O)C2C1[C@@H]1CC[C@H]2O1 (stereo not given in full)	-14%
COC(=O)CN1C(=S)N(c2ccc(F)cc2)C(=O)C1CC(=O)Nc1ccccc1 (stereo not given)	9.33%
O=C1NCC2=C1C(c1ccccc1)Nc1ccccc1N2 (stereo not given)	6.48%
O=C(c1cc2cc(Br)ccc2o1)N1CCCCC1	5.37%

SMILES	growth inhibition
O=c1nc2cccc3c2=c(/c1=C(\O)c1ccccc1)c1ccccc1c3=O	-23.6%
Cc1ccccc1OCC(O)CN1CCN(C)CC1 (stereo not given)	2.9%
CCN1CCN(C(=S)c2ccc(OC)cc2)CC1	-1.26%
COc1ccc(-c2[nH]ncc2C=O)cc1OC	7.91%
CN(Cc1c(C(=O)N(C)Cc2ccccc2)nc2ccccn12)CC1Cc2ccccc2O1 (stereo not given)	11.4%
Cc1ccc2nc3c(cc(C(=O)NCC4CCCO4)c(=N)n3CCCOC(C)C)c(=O)n2c1 (stereo not given)	4.47%
CC(=O)Nc1ccc(OS(=O)(=O)c2c(C)cc(C)cc2C)cc1	10.9%
NS(=O)(=O)c1ccc(CCNC(=O)C2CCCN2C(=O)OCc2ccccc2)cc1 (stereo not given)	-1.5%
O=C1C=CC(=O)C(C2=C3C(=O)N(CCc4ccccc4)CC(=O)N3CCC2)=C1	0.713%
CC1CCN(C(=O)Oc2ccccc2)CC1	5.73%
COc1cc2c(cc1OC)C1(CCCC1)CNC2c1cccc([N+](=O)[O-])c1 (stereo not given)	-7.37%
COc1ccc(CNC(=O)C2CCCN2C)cc1OC (stereo not given)	-16.4%
O=c1ccc2c(o1)/C(=C/C=C(Cl)Cl)CCC2	-2.29%
COc1ccc(C=NCC2COc3ccccc3O2)cc1OC (stereo not given)	13.6%
C[C@H](NC(=O)C1(c2ccccc2)CCN(C(=O)[C@H]2CSCN2C(=O)OC(C)(C)C)CC1)C(=O)O	-9.59%
O=CNC1CCCc2c1[nH]c1ccc(Cl)cc21 (stereo not given)	-7.59%
CC(C)(C)OC(=O)COc1cc(OCC(=O)OC(C)(C)C)c2c(=O)cc(-c3ccccc3)oc2c1	-8.59%
Cc1ccc2ncnc(NCCCCCC(=O)O)c2c1	4.2%
O=C(CN1C(=O)/C(=C/c2cccc(Br)c2)SC1=S)Nc1cccnc1	-5.73%
CC(=O)N1N=C(c2cccs2)CC1c1ccc(C)o1 (stereo not given)	15.9%
CC12CC(c3ccccc3O1)C(C(=O)N1CCOCC1)C(=O)N2 (stereo not given)	-11.3%
O=c1cc(-c2ccccc2)oc2cc(OCc3ccccc3)cc(O)c12	2.87%

SMILES	growth inhibition
Cc1ccc(S(=O)(=O)Oc2ccccc2/C=N/N=C(N)N)cc1	9.9%
O=C(c1ccc(Cl)cc1)C1CCCN(Cc2ccc(Oc3ncccn3)cc2)C1 (stereo not given)	-7.65%
C=CCNC(=O)c1ccc(-c2cccc([N+](=O)[O-])c2)o1	0.359%
COC(=O)c1ccccc1NC(=O)NCc1ccccc1	-7.31%
COc1cccc(N2CC34C=CC(O3)C(C(=O)O)C4C2=O)c1 (stereo not given)	-1.36%
O[C@H]1COC2C1OC[C@@H]2O (stereo not given in full)	-2.02%
OCCC1CN(Cc2ccccc2-c2ccco2)CCN1C1CCCC1 (stereo not given)	-5.78%
COc1c2c(nc3occc13)C(CC=C(C)C)(OC)C(O)CC2 (stereo not given)	3.58%
O=Cc1ccccc1Oc1ccccc1	-0.351%
C/C(NC(=O)c1cccs1)=C1\C(=O)C[C@@H]2[C@H]1C2(C)C	1.59%
O=C(O)CCCCCN=C1CCc2ccccc2N1	0.535%
Cc1ccsc1C1NC(=O)c2ccccc2N1 (stereo not given)	-12.4%
Cc1ccc(C2CC(c3cccs3)=NN2C(=O)c2ccco2)o1 (stereo not given)	6.03%
COc1cccc(CC(=O)NCC2COc3ccccc3O2)c1OC (stereo not given)	12.9%
COc1ccc(C(=O)Nc2ncc3c(n2)CC(C)CC3=O)cc1 (stereo not given)	-12.5%
CC1(C)Cc2nc3sc4c(=O)n(CC(N)=O)cnc4c3cc2CO1	-2.88%
Nc1cccc2c1nnn2C1OC(CO)C(O)C(O)C1O (stereo not given)	-0.754%
c1ccc(-c2ccc(C(c3ccccc3)n3ccnc3)cc2)cc1 (stereo not given)	91.6% (active)
CS(=O)c1ccccc1O (stereo not given)	14.9%
NC(N)=NC(N)=Nc1ccc2ccccc2c1	-11.6%
Cc1ccc(CSCC(=O)N2CCCC2)cc1	-5.17%
CC(=O)N1CCn2c3c(c4cc(C)ccc42)CCCC31 (stereo not given)	-11.1%

SMILES	growth inhibition
CCOC(=O)N1CCc2[nH]c3ccc(C)cc3c2C1	-0.0125%
COc1cc(C(=O)N/C(=C\c2cn(C)c3ccccc23)C(=O)NCCCO)cc(OC)c1OC	13.5%
Cn1nc(-c2ccc(Cl)cc2)nc2c(=O)n(C)c(=O)nc1-2	104% (active)
CC(=O)NC(Cc1c[nH]c2ccccc12)C(=O)N/N=C/c1ccccc1 (stereo not given)	13.4%
Cc1ccc(C2=NOC(=O)/C2=C\C=C\c2ccccc2)cc1	14.3%
CC(C)NS(=O)(=O)c1ccc(OCC(=O)Nc2cccc(F)c2)cc1	4.62%
CC(=O)OCC(OC(C)=O)C(OC(C)=O)C(OC(C)=O)C(=O)Nc1cccc(C)c1 (stereo not given)	-0.0548%
CCn1c(SCC(=O)c2ccccc2)nc2ccccc2c1=O	-10.3%
COc1cc(NC(=O)N[C@@H](Cc2ccccc2)C(=O)O)cc(OC)c1	5.35%
COc1cccc(C2CCCN2Cc2nc(CCC(C)C)no2)c1 (stereo not given)	11.4%
Oc1ccc(COCc2ccccc2)c2cccnc12	-6.18%
CCOCCCNCc1cn(-c2ccc(F)cc2F)nc1-c1ccccc1C	5.3%
C[N+]1(C2CCC3CCCC2C3O)CCCCC1 (stereo not given)	-8.1%
Cc1ccc2c(c1)c(C)cc(=O)n2CCC(=O)O	-4.29%
Cc1c(Cc2ccccc2)c(=O)oc2c(CN(C)C)c(O)c(Cl)cc12	-2.33%
CC1(c2ccccc2)CC(C)(C)N2C(=O)C(=O)c3cccc1c32 (stereo not given)	-3.23%
CC1(C)CC(C(CC(=O)O)c2ccccc2)CCO1 (stereo not given)	-0.107%
CCOC(=O)n1c(=O)oc2ccccc21	-13.3%
CC(C)CCc1noc(CN2CCC(CCN3CCCC3=O)CC2)n1	4.25%
CC12CCC(C(=O)NCc3ccccn3)(OC1=O)C2(C)C (stereo not given)	-9.47%
COC(=O)[C@@H](N)CS	-1.65%
Oc1c(Cl)cc(Cl)c(Cl)c1Cc1c(O)c(Cl)cc(Cl)c1Cl	104% (active)

— PubChem BioAssay AID504594 (Broad Institute, 2011)
